Hits are enriched below; roughly 21% of the tested compounds scored in any of these assays.
CHX counter: Cycloheximide Counterscreen for Small Molecule Inhibitors of Shiga Toxin | actives 12% (n = 300,000) | cell reporter, cycloheximide protein synthesis inhibition counterscreen | max response, % | AID 2314, 2010; in the data active = max response mostly above about 13%, no sharp cut-off; inactive = mostly below about 14%; note: read at 38.3 µM for the half of the compounds with a filed dose; 0% is about no effect
Shiga inhibitor: A qHTS for Small Molecule Inhibitors of Shiga Toxin; inhibition, % at 38.7 µM; AID 2315, 2010; actives 9.2% (n = 290,000); Vero cells, Shiga toxin protein synthesis inhibition reporter; in the data active = inhibition mostly above about 28%, no sharp cut-off; inactive = mostly below about 43%; note: 0% is about no effect
Pf growth 96h: Primary qHTS for delayed death inhibitors of the malarial parasite plastid, 96 hour incubation; P. falciparum luciferase reporter growth, 96 h; Potency, µM (series often up to 28.7 µM), without a hit: at the top dose activity change, negative = inhibition, most hits filed as inhibitors; actives 6.9% (n = 320,000); note: potency is the fitted concentration of half-maximal effect; % is set by controls: 0 for no effect and ±100 for the full control effect
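Two parasite generations (96 h, 37 C, 5% CO2) of compound exposure in infected erythrocytes (0.05% parasitemia, 2% hematocrit). Luciferase-reporter P. falciparum; decreased luminescence indicates inhibited growth, aimed at apicoplast-acting delayed death.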
Pf growth 48h: Primary qHTS for delayed death inhibitors of the malarial parasite plastid, 48 hour incubation. P. falciparum luciferase growth in erythrocytes, 48 h. Potency, µM (highest dose often 28.7 µM), for inactives: at the top dose activity change, negative = inhibition, usual class: inhibitors. actives 5.9% (n = 310,000); note: potency is the fitted concentration of half-maximal effect; % is set by controls: 0 for no effect and ±100 for the full control effect
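First compound was added to culture medium, then infected red cells at 0.1% parasitemia and 2% hematocrit (final). After incubation at 37 C under 5% CO2, luciferase detection reagent was dispensed and light output recorded.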
* = called active by the depositor; i = inactive; u = inconclusive; x = no result given. Unless noted, calls come from the whole dose curve; as a rule, active = well fitted inhibition curve with a large enough effect; inconclusive = small, poorly fitted or top-dose-only effect, or another doubt; inactive = no such curve, though single readings can be large or run the other way.

SMILES	CHX counter	Shiga inhibitor	Pf growth 96h	Pf growth 48h
CCc1nnc(NC(=O)c2ccc(F)c(S(=O)(=O)N3CCCCC3)c2)s1	-1.9	-5.3	11.7µM*	8.0%
COc1ccc(/C=C/C(=O)OCC(=O)NCc2ccco2)c(OC)c1	5.8	2.9	26.6%	21.9%
CC(=O)Oc1ccc(OC(C)=O)c2c1CC(C)=C(C)C2	-0.3	41.2	13.1µM*	9.28µM*
COc1ccc2c(c1OC)C(=O)N(c1cccc(C(F)(F)F)c1)C2	19.9*	103.3*	36.7%	54.5%
O=C(NCc1cccnc1)Nc1cccc(NC(=O)NCc2cccnc2)c1	2.1	-13.4	x	-3.0%
O=C(c1ccc2c(=O)n(Cc3ccc4c(c3)OCO4)c(=O)[nH]c2c1)N1CCN(c2ccccc2)CC1	-2.8	-3.8	11.7µM*	-9.4%
Cc1ccc(C(=O)N/C(=C/c2ccc(Cl)cc2)C(=O)N2CCOCC2)cc1	-2.9	-2.1	26.6%	u
CC(C)Cc1cc(C(=O)Nc2sc3c(c2C#N)CCCC3)no1	32.6*	21.0	31.0%	36.8%
COc1ccccc1CN1CC(C(=O)N2CCCCO2)CCC1=O (stereo not drawn)	30.7*	70.7*	36.3%	-14.2%
Cc1ccc(C)c(C(=O)COC(=O)CN2C(=O)C3C4CCC(C4)C3C2=O)c1 (stereo not drawn)	6.1	-5.1	u	-11.0%
O=C(Nc1ccccc1Br)c1cc[n+]([O-])cc1	-3.1	-5.5	13.1%	9.2%
O=C(NCC1CCOCC1)C1CCC(=O)N(Cc2cccc(C(F)(F)F)c2)C1 (stereo not drawn)	19.5	14.2	u	-4.1%
CC1=C(C(=O)Nc2ccc(Cl)cc2)C2(CCCCC2)C(C(N)=O)C(=S)N1 (stereo not drawn)	-1.9	-5.5	-2.0%	-7.3%
O=C(Nc1c(-c2ccccc2)nc2ccccn12)c1cccs1	-2.4	-8.1	60.9%	-2.0%
COc1cccc(NC2=C(C#N)C(=O)NC(c3cccc(OC)c3O)S2)c1 (stereo not drawn)	19.3*	60.7	u	6.9%
O=C(CCc1nnc2ccc(N3CCCC3)nn12)Nc1ccc(F)c(F)c1	-2.8	-7.3	u	-5.9%
Cc1ccc(C(=O)NC(=S)N2CCN(c3cc(C)ccc3C)CC2)cc1	38.2*	49.1*	-28.0%	u
C/C(=N/OC(=O)c1c(F)cccc1F)c1nccs1	5.8	-3.6	10.3%	15.0%
COc1cc(/C=N/Nc2ccc(C(F)(F)F)cn2)cc(OC)c1O	7.4	22.5	u	u
COc1ccc(N(C(=O)CNC(=O)c2cccs2)C(C(=O)NCC2CCCO2)c2ccccc2)cc1 (stereo not drawn)	-3.3	-13.3	40.8%	-28.7%
O=C1CCC(C(=O)N2CCCCO2)CN1CCc1ccccc1 (stereo not drawn)	41.6*	81.4*	u	26.7%
CC(CN1CCOCC1)OC(=O)c1ccc2c(c1)OCCO2 (stereo not drawn)	60.5*	65.9*	-14.4%	8.6%
Cc1cc(NCc2ccncc2)ccc1Br	13.4	16.2	u	17.4%
Cc1cc(C(=O)Nc2sc3c(c2C#N)CCC3)no1	26.2*	38.3*	1.3%	72.3%
COCCCNC(=O)/C(C#N)=C/c1c(N2CCN(c3ccccc3)CC2)nc2c(C)cccn2c1=O	-3.6	-12.2	10.4µM*	13.1µM*
SMILES	CHX counter	Shiga inhibitor	Pf growth 96h	Pf growth 48h
Cc1ccccc1C(=O)NNC(=O)C1CC(=O)N(Cc2ccccc2)C1 (stereo not drawn)	x	x	22.0%	15.6%
COc1ccc(NC(=O)c2cc(-c3cc(C)ccc3O)n[nH]2)cc1Cl	8.4	16.7	u	2.08µM*
CCOC(=O)c1sc2nccc(N(C)C)c2c1N=CNOCc1c(F)cccc1Cl	25.4*	35.5	u	x
CC#CCCCC(=O)Nc1ccccc1C(=O)O	28.5*	82.5*	31.2%	31.8%
CCN(c1ccccc1)S(=O)(=O)c1ccc(C(=O)N(CCN(C)C)c2nc3c(F)cc(F)cc3s2)cc1	12.6	26.7	u	49.6%
COCCn1c(SCC(=O)N(C)c2c(N)n(Cc3ccccc3)c(=O)[nH]c2=O)nnc1-c1cccc(C)c1	x	x	3.7%	-3.1%
COc1cc(OC)cc(-c2cc(N)n(S(=O)(=O)Cc3ccccc3)n2)c1	-5.9	-6.6	8.28µM*	x
O=C(Nc1ccc(-n2ccc(C(F)(F)F)n2)cc1)Nc1cccc(Cl)c1	30.7*	49.9*	u	u
O=C(CCNC(=O)c1ccc([N+](=O)[O-])cc1)NNC(=O)c1ccccc1F	x	x	-20.3%	9.5%
CCc1nnc(NC(=O)c2ccc(OC)cc2)s1	28.2*	93.1*	-26.4%	i
O=C(O)C(Cc1ccc(F)cc1)c1ccccc1 (stereo not drawn)	-2.3	-1.4	3.29µM*	47.0%
CCCc1cc2c(cc1NC(=O)c1ccc(C)cc1)OCO2	10.1	10.3	-4.2%	1.3%
COc1ccc(CCN2CC(C(=O)N3CCCCCC3)CCC2=O)cc1 (stereo not drawn)	15.2	-29.0	-8.4%	11.1%
O=C(O)CCC(=O)Nc1nnc(C(F)(F)F)s1	-3.3	-2.0	17.6%	4.9%
CCOC(=O)CCC(=O)N1CCNC(=O)C1	4.2	6.7	7.6%	43.6%
CC(=O)c1sc(NC(=O)c2ccccc2F)nc1-c1ccccc1	43.4*	133.8*	138.8%	i
CC(C)(C)NC(=O)C(=O)N/N=C/c1ccc(Br)cc1	14.6	13.1	-8.5%	-8.4%
O=C(c1ccccc1NS(=O)(=O)c1cccc(C(F)(F)F)c1)N1CCc2ccccc21	-1.3	-3.0	18.3%	4.6%
Cc1ccc(/C=N/N(Cc2ccccc2)c2ccccc2)o1	-5.6	-3.9	u	u
CN(C)C(=O)OCC1COc2ccccc2O1 (stereo not drawn)	6.9	-14.2	43.1%	5.5%
C/C=C/c1ccc(OCC(=O)Nc2ccncc2)c(OC)c1	21.0*	38.6*	9.1%	3.7%
CC(=O)NC(CC(=O)N(Cc1ccccc1)c1cccc(C)c1)c1ccccc1 (stereo not drawn)	0.7	8.5	u	u
CCn1c(O)c(/C=N/NC(=O)c2ccccc2)c(=O)n(CC)c1=S	47.2*	51.9*	46.4%	10.8%
CC(C)[C@H](NC(=O)N1CCn2c1nc1ccccc12)C(=O)NCC1CCCO1 (stereo partly drawn)	-3.5	-3.7	8.3%	11.8%
COc1ccc(C(=O)NCc2cccs2)cc1S(=O)(=O)N1CCOCC1	6.1	-5.2	4.15µM*	u
SMILES	CHX counter	Shiga inhibitor	Pf growth 96h	Pf growth 48h
Cc1ccc(N(C(=O)Nc2ccccc2)C2=NCC(C)S2)cc1 (stereo not drawn)	22.5*	90.9*	-12.9%	43.6%
N#Cc1ccc(-c2csc(NC(=O)/C=C/c3cccs3)n2)cc1	-3.7	-2.0	10.4µM*	u
C[C@@H](N)[C@@H](O)c1ccc(O)c(O)c1	x	x	0.601µM*	0.0%
COc1ccc(-n2nc(C(=O)NCC(=O)N3CCC(C)CC3)c3ccccc3c2=O)c(OC)c1	16.4*	40.1	22.5%	u
Cc1ccc(NC(=O)CCCn2c(=O)oc3ccccc32)c(O)c1	12.1*	16.4	20.5%	u
CN(Cc1ccccc1)C(=O)CCNS(=O)(=O)c1ccc2c(c1)oc(=O)n2C	-3.4	-15.7	u	-11.9%
Cc1nn(-c2ccccc2)c(Cl)c1/C=N/NC(=O)CNc1n[nH]c(=O)[nH]c1=O	12.4	0.5	6.9%	-7.9%
O=C(CCCCl)NC(=S)Nc1ccc(CN2CCOCC2)cc1	12.7*	48.1	u	138.2%
CCCn1c(=N)c(C(=O)NCc2ccc3c(c2)OCO3)cc2c(=O)n3cccc(C)c3nc21	-2.7	-4.7	8.1%	1.04µM*
